For assay [1], the target named is Ferritin light chain (Equus caballus) (UniProt P02791). The assay is described as follows: qHTS Validation Assay for Identification of Novel General Anesthetics (AID 2323). Note: % is set by controls: 0 for no effect and ±100 for the full control effect. In short, it runs like this:
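10 uM horse-spleen apoferritin + 1-AMA (50% saturated, PBS); cpd pin-transferred, 10 min RT. Ex 380/Em 535 nm endpoint. Activity normalized between free 1-AMA and 1-AMA/apoferritin; 4-parameter Hill fit of concentration-response.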

The target of assay [2] is RecQ-like DNA helicase BLM (Homo sapiens) (UniProt P54132). The experiment in a line: qHTS Validation Assay for Inhibitors of Bloom's syndrome helicase (BLM) (AID 2364). Note: potency is the fitted concentration of half-maximal effect. In short, it runs like this: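 BLM 50 nM in 25 mM Tris-HCl pH 8.0, 5 mM NaCl, 2 mM MgCl2, 1 mM DTT, 0.01% Tween-20, 2.5 ug/ml poly(dI-dC); 15 min cpd preinc, RT. Start: 200 nM forked DNA + 2 mM ATP (final). TAMRA read, 2 reads 2 h apart.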
(In general: qHTS replaces the single test concentration by a dilution series.)

Assay [3] in a line: Validation screen for inhibitors of Lassa infection (AID 463096; calls by dose curve; note: % is set by controls: 0 for no effect and ±100 for the full control effect).
Assay [4] deals with Thioredoxin reductase 1, cytoplasmic (Rattus norvegicus) (UniProt O89049). The assay is described as follows: qHTS Assay for Substrates of Mammalian Selenoprotein Thioredoxin Reductase 1 (TrxR1) (AID 488772).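 Note: 0% is about no effect; a drop in NADPH fluorescence below the no-compound background marks a TrxR1 substrate.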 Put shortly: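 In this dual-purpose format, potential substrates are identified from the first fluorescence read after selenite addition, not from the 8-minute delta. Rat enzyme is preincubated with NADPH and then with compound at ~22 deg C.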

Assay [5] concerns the target M-phase phosphoprotein 8 (Homo sapiens) (UniProt Q99549). The experiment in a line: qHTS Validation Assay for Inhibitors for MPP8 Chromodomain Interactions with Methylated Histone Tails (AID 488949).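 Note: AlphaScreen signal from MPP8 chromodomain bound to biotinylated H3K9me3 peptide; top concentration of the series differs between compounds; % is set by controls: 0 for no effect and ±100 for the full control effect; nearly all actives have a fitted effect of over 55% in size.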 Put shortly:
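AlphaScreen read-out: streptavidin donor and nickel chelate acceptor beads (final 10 ug/mL), 30 min in the dark at RT. Complex of 50 nM MPP8 and 50 nM b-H3(1-18)K9me3 peptide had been exposed to compounds for 30 min beforehand.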

The nature of assay [6]: Validation screen for small molecules that induce genotoxicity in human embryonic kidney (HEK293T) cells expressing luciferase-tagged ELG1 (AID 493106). Note: 0% is about no effect. Put shortly: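 In this validation screen, increased ELG1-luciferase signal flags compounds causing genetic stress. HEK293T reporter cells are treated 16 hr (37 °C, 5% CO2), developed with ONE-Glo for 30 min at room temperature, and imaged on a CCD-based reader.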

Assay [7] is described as follows: Inducers of the Endoplasmic Reticulum Stress Response (ERSR) in human glioma: Validation (AID 504836). Note: 0% is about no effect. Put shortly:
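Stably transfected U87-MG human glioma cells carrying a GRP78-based luminescent sensor were seeded at 1000 cells/well, pin-dosed with compounds and incubated 16 h. Luciferase reagent was then added, and end-point luminescence was read after 10 min at room temperature.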

The target of assay [8] is Ubiquitin carboxyl-terminal hydrolase 1 (Homo sapiens) (UniProt O94782). The assay is described as follows: Inhibitors of USP1/UAF1: Pilot qHTS (AID 504865).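 Note: rhodamine fluorescence freed from ubiquitin-rhodamine substrate followed over time; top concentration of the series differs between compounds; % is set by controls: 0 for no effect and ±100 for the full control effect; nearly all actives have a fitted effect of over 35% in size.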 In short, it runs like this:
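1nM USP1/UAF1 + cpd, 15 min RT; start w/ Ub-Rho 150nM final; kinetic FL 480/540 nm, 6 reads q60 s. Buffer 50mM HEPES pH 7.8, 0.5mM EDTA, 1mM TCEP, 0.01% Tween-20, 0.1 mg/ml BSA.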

Assay [9] concerns the target Bile acid receptor (Homo sapiens) (UniProt Q96RI1). The assay is described as follows: qHTS assay for small molecule agonists of farnesoid X receptor signaling (AID 588527; calls by dose curve;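 note: 0% = vehicle basal and 100% = reference agonist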). As to conditions: HEK293T FXR-UAS-bla, beta-lactamase ratio, 16 h; activation: stronger effect = higher value. In short, it runs like this: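 Quantitative HTS used FXR-UAS-bla HEK293T cells with 16 h compound incubation at 37 C. EC50 values came from concentration-response curves normalized to chenodeoxycholic acid.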

A short description of assay [10]: qHTS assay for small molecule agonists of the antioxidant response element (ARE) signaling pathway (AID 651741; active = well fitted activation curve with a large enough effect in the signal ratio; the % refers to the signal ratio; note: potency is the fitted concentration of half-maximal effect). Put shortly: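 Beta-lactamase reporter expression driven by the antioxidant response element in HepG2 cells was detected by fluorescence with LiveBLAzer B/G FRET substrate (2 h, room temperature) following 16 h compound treatment at 37 C.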
Assay [11] is described as follows: qHTS assay for small molecule activators of the p53 signaling pathway (AID 651743; active = well fitted activation curve with a large enough effect in the signal ratio, not every such curve was filed as active; the % refers to the signal ratio; note: potency is the fitted concentration of half-maximal effect). As to conditions: HCT-116 p53RE-bla, beta-lactamase FRET ratio, 16 h; activation: stronger effect = higher value. In short, it runs like this: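 Here HCT-116 cells with an integrated p53-responsive beta-lactamase gene were incubated with compounds (16 hours, 37 C) after a 5-hour plating period; beta-lactamase activity was detected as fluorescence intensity via B/G FRET substrate.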

Assay [12] deals with Arylsulfatase A (Homo sapiens) (UniProt P15289). The assay is described as follows: qHTS screen for enhancers of Arylsulfatase A (ASA1): LOPAC Validation Assay (AID 720538). Note: 0% is about no effect. In short, it runs like this: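 Read-out: fluorescence at Ex=525/Em=598 nm after 1N NaOH final stop. Patient fibroblasts carrying ASA-I179S had 48h compound exposure, then 14h room-temperature pNCS hydrolysis (0.5mM final) in lysis buffer. Signal increase = enhanced activity.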
Sequence of Arylsulfatase A (Homo sapiens) (P15289 whole entry, looked up): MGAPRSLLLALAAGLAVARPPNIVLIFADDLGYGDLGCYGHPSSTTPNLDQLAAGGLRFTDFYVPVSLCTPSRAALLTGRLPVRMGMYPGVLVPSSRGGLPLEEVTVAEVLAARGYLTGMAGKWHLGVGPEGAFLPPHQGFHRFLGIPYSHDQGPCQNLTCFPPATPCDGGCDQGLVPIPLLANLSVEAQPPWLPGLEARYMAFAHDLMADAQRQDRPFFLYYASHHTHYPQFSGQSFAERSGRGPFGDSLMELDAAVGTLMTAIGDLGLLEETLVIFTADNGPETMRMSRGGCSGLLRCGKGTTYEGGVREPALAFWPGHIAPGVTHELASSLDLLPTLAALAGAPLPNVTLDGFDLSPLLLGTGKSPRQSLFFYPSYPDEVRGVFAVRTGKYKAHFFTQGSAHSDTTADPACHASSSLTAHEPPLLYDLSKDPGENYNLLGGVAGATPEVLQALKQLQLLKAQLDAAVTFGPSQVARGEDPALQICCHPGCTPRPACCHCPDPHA

Assay [13] is described as follows: qHTS assay for small molecule agonists of the antioxidant response element (ARE) signaling pathway measured by Nrf2-dependant transcriptional activity - cell viability counter screen (AID 720653; active = well fitted curve in the direction sought with a large enough effect in the repeat runs; an effect the other way counts as inactive or inconclusive; note: potency is the fitted concentration of half-maximal effect). The following applies: ARE-bla HepG2 viability, CellTiter-Glo ATP luminescence, 16 h; max response: stronger effect = lower value. In short, it runs like this: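 ARE-bla HepG2 cells (2,000/well) rested 5 hrs at 37C/5% CO2, then exposed to compounds in DMSO for 16 hrs. Viability was read in the same wells as intracellular ATP by luminescence, 30 min at room temperature after reagent addition.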

Assay [14] can be described thus: qHTS for Inhibitors of the Functional Ribonucleoprotein Complex (vRNP) of Lassa (LASV) Arenavirus: LASV Primary Screen - GLuc reporter signal (AID 1347082; calls by dose curve; tested in HEK293 reporter line; note: % is set by controls: 0 for no effect and ±100 for the full control effect; nearly all actives have a fitted effect of over 60% in size).
Assay [15] in a line: qHTS for Inhibitors of the Functional Ribonucleoprotein Complex (vRNP) of Lassa (LASV) Arenavirus: Viability assay - alamar blue signal for LASV Primary Screen (AID 1347083; calls by dose curve; tested in HEK293 reporter line; note: nearly all actives have a fitted effect of over 80% in size; note: potency is the fitted concentration of half-maximal effect).
Assay [16] can be described thus: qHTS for Inhibitors of the Functional Ribonucleoprotein Complex (vRNP) of Lymphocytic Choriomeningitis Arenaviruses (LCMV): Viability assay - alamar blue signal for LCMV Primary Screen (AID 1347085; calls by dose curve; tested in HEK293 reporter line; note: nearly all actives have a fitted effect of over 80% in size; note: potency is the fitted concentration of half-maximal effect).
Assay [17] has as its target Nucleoprotein (Lymphocytic choriomeningitis virus (strain Armstrong)) (UniProt P09992). The experiment in a line: qHTS for Inhibitors of the Functional Ribonucleoprotein Complex (vRNP) of Lymphocytic Choriomeningitis Arenaviruses (LCMV): LCMV Primary Screen - GLuc reporter signal (AID 1347086; calls by dose curve; note: % is set by controls: 0 for no effect and ±100 for the full control effect; nearly all actives have a fitted effect of over 70% in size).
The nature of assay [18]: Cytotoxicity counterscreen for inhibitors of SARS-CoV-2 cell entry (AID 1645845; calls by dose curve; note: nearly all actives have a fitted effect of over 50% in size). Put shortly: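 After a 15 min room-temperature ATPLite 1step step, luminescence reflected ATP remaining in HEK293-ACE2 cells exposed to compound for 1 h plus 48 h at 37 C, with percent activity set by cell and no-cell controls.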
Assay [19] is described as follows: Primary qHTS to identify inhibitors of SARS-CoV-2 cell entry (AID 1645846; calls by dose curve; note: nearly all actives have a fitted effect of over 45% in size). The following applies: activity change, negative = inhibition: at 57.1 µM (top of the series) unless noted. Put shortly: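 HEK293-ACE2 (Expi293F, stable hACE2), 1500 cells/well, o/n 37C; cpd 23 nL pin, 1 h; MLV-PP w/ SARS-CoV-2-S (Wuhan-Hu-1, Δ19 C-term); 48 h 37C; Bright-Glo luminescence; normalized vs S-PP and bald PP.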

The target in assay [20] is Cytochrome P450 3A4 (Homo sapiens) (UniProt P08684). The assay is described as follows: qHTS Assay for Activators of Cytochrome P450 3A4 (AID 885). Note: nearly all actives have a fitted effect of over 65% in size. Put shortly: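 Using 20nM recombinant human CYP3A4 in potassium phosphate (200mM), substrate Luciferin-PPXE at 25uM, luminescent luciferin detection followed a 60-min RT NADPH reaction; data scaled to 57 uM ketoconazole.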
Sequence of Cytochrome P450 3A4 (Homo sapiens) (P08684 whole entry, looked up): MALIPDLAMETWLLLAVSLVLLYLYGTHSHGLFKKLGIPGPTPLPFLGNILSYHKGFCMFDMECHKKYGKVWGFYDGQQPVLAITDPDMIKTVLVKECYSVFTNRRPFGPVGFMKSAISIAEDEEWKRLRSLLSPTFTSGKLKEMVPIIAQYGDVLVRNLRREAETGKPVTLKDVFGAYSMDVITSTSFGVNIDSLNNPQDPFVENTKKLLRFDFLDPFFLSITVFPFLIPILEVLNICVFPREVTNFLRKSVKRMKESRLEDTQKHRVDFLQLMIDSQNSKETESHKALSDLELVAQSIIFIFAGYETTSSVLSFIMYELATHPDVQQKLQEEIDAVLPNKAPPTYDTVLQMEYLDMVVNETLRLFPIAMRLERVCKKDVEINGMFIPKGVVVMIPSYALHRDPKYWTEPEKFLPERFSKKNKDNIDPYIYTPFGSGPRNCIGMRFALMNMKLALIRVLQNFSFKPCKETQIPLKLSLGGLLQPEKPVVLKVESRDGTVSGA

Assay [21] addresses Cytochrome P450 2C19 (Homo sapiens) (UniProt P33261). The experiment in a line: qHTS Assay for Inhibitors and Substrates of Cytochrome P450 2C19 (AID 899). Note: potency is the fitted concentration of half-maximal effect; nearly all actives have a fitted effect of over 60% in size. Put shortly: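 In 50mM KPO4, the reaction held 5nM enzyme and KM-level (10uM) Luciferin-H EGE; it ran 60 min at 37C after NADPH regeneration and a 10 min compound preincubation. Luminescence values were scaled to 57uM ketoconazole as complete inhibition.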

Assay [22] deals with Alpha-galactosidase (Coffea arabica) (UniProt Q42656). The experiment in a line: Counterscreen for Glucocerebrosidase Inhibitors: qHTS Assay for Coffee Bean alpha-Galactosidase at pH 5.9 (AID 998).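 Note: plate controls were uninhibited enzyme for no effect and no-enzyme basal signal for full effect.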 Put shortly:
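In 50 mM citric acid pH 5.9 with 0.005% Tween-20, coffee bean enzyme hydrolyses 80 uM 4-MU alpha-D-galactopyranoside over 20 min at RT. Activity is normalized to controls; AC50 comes from Hill-modelled concentration-response data.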

The target of assay [23] is Cytochrome P450 3A4 (Homo sapiens) (UniProt P08684). The assay is described as follows: qHTS Assay for Inhibitors and Substrates of Cytochrome P450 3A4 (AID 884). Note: potency is the fitted concentration of half-maximal effect; nearly all actives have a fitted effect of over 50% in size. Put shortly: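 Luminescent readout of luciferin produced by CYP3A4 (20 nM) dealkylation of Luciferin-PPXE, 25 uM (its KM). NADPH-driven reaction ran 60 min at RT after 10 min compound preincubation; data scaled to 57 uM ketoconazole as 100% inhibition.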

The target in assay [24] is Alpha-galactosidase (Coffea arabica) (UniProt Q42656). The experiment in a line: Counterscreen for Glucocerebrosidase Inhibitors: qHTS Assay for Coffee Bean alpha-Galactosidase at pH 4.5 (AID 957).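 Note: plate controls were enzyme alone for no effect and no enzyme for full effect.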 In short, it runs like this:
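Quantitative HTS of compounds (0.7 nM to 77 uM) against coffee bean alpha-galactosidase at pH 4.5, measuring 4-methylumbelliferone fluorescence released from 80 uM substrate.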
In general terms: Counterscreens check selectivity or assay interference.

Results filed as inconclusive are left out. Active and inactive are the calls of the source. Unless noted, calls come from the whole dose curve; as a rule, active = well fitted curve in the direction sought with a large enough effect; inconclusive = small, poorly fitted or top-dose-only effect, or another doubt; inactive = no such curve, though single readings can be large; an effect the other way counts as inactive or inconclusive.

These results are taken from PubChem BioAssay (NCATS).

Sequence of Nucleoprotein (Lymphocytic choriomeningitis virus (strain Armstrong)) (P09992 whole entry, looked up): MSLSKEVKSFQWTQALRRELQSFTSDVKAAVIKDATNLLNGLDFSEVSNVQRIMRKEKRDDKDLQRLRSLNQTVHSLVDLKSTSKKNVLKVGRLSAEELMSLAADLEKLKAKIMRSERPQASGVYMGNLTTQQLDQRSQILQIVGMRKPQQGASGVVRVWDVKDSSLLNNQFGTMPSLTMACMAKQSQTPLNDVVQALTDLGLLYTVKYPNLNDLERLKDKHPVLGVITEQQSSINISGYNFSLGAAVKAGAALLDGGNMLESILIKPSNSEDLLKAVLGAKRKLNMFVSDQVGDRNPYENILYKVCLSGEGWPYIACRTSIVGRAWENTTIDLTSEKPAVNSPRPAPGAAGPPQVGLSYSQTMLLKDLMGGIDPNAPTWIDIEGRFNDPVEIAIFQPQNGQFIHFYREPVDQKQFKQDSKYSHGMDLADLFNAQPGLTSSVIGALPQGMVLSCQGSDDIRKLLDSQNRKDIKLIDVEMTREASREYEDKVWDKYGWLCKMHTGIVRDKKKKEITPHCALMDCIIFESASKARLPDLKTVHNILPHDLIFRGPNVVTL
Sequence of Alpha-galactosidase (Coffea arabica) (Q42656 whole entry, looked up): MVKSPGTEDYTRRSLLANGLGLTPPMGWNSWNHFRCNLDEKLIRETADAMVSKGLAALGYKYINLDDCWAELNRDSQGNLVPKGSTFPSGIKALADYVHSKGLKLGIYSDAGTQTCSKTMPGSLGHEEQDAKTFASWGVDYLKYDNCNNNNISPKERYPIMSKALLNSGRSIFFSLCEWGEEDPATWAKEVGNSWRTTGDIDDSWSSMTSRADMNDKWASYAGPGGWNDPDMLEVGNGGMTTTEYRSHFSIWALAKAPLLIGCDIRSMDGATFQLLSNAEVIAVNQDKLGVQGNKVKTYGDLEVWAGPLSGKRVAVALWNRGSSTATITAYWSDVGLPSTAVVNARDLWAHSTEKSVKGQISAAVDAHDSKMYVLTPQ
Sequence of M-phase phosphoprotein 8 (Homo sapiens) (Q99549 whole entry, looked up): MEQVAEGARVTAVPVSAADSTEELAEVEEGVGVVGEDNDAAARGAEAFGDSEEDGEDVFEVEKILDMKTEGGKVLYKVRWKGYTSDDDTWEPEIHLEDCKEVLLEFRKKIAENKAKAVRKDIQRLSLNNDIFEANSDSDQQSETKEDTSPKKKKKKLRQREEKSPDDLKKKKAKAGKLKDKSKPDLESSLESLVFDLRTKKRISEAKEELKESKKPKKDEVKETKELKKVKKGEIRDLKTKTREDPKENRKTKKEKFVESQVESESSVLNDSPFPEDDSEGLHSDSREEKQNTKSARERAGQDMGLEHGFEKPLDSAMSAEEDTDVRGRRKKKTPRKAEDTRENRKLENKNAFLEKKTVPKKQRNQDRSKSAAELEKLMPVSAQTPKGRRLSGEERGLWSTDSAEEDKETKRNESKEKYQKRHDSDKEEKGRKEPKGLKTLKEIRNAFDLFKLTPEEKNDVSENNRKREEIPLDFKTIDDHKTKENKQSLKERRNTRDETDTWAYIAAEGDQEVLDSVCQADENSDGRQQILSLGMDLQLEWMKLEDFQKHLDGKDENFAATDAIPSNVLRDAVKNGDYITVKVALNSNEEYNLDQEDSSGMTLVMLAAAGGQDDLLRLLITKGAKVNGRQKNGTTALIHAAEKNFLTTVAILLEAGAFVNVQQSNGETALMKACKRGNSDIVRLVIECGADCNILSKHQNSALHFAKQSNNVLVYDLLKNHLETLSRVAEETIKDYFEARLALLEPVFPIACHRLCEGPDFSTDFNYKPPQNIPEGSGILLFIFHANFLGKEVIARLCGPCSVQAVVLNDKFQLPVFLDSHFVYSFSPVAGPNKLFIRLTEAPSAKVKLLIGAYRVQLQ
Sequence of Cytochrome P450 2C19 (Homo sapiens) (P33261 whole entry, looked up): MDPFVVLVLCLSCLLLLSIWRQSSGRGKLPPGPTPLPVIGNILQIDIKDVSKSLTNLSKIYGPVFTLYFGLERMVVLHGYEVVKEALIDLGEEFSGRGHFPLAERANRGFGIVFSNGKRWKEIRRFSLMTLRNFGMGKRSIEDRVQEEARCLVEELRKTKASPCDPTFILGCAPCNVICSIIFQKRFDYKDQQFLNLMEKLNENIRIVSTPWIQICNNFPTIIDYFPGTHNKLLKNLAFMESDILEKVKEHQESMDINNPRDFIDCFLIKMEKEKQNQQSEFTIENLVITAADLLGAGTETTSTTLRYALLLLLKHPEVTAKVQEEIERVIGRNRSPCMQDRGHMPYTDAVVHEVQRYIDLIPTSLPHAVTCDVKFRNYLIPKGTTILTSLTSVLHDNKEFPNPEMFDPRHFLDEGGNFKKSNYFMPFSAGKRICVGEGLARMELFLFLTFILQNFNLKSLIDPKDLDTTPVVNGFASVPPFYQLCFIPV
Sequence of Ubiquitin carboxyl-terminal hydrolase 1 (Homo sapiens) (O94782 whole entry, looked up): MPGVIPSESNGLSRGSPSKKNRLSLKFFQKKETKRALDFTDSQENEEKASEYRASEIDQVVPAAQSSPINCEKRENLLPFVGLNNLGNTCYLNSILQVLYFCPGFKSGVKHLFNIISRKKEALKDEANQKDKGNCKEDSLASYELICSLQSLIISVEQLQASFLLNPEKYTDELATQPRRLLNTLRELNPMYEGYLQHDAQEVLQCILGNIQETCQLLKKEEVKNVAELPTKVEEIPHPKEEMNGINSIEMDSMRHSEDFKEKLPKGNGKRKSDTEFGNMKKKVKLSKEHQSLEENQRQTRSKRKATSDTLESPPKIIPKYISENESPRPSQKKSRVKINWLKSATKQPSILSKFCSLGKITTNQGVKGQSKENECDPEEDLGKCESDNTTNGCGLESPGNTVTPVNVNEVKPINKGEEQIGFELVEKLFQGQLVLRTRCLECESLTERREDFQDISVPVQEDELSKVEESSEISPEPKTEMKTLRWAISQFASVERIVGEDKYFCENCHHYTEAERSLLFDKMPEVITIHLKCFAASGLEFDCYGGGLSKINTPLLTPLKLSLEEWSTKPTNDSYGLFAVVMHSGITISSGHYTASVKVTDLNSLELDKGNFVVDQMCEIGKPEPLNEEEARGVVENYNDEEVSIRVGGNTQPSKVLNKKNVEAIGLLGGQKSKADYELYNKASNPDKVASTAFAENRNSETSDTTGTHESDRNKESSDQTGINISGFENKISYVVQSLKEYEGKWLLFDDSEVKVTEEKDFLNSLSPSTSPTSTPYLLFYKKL
Sequence of Ferritin light chain (Equus caballus) (P02791 2-175 limits assumed): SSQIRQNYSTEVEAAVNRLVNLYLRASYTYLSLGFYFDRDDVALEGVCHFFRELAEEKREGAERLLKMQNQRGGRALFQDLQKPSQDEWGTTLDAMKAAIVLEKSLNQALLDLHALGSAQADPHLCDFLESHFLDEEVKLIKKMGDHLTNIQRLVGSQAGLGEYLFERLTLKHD
Sequence of Bile acid receptor (Homo sapiens) (Q96RI1 whole entry, looked up): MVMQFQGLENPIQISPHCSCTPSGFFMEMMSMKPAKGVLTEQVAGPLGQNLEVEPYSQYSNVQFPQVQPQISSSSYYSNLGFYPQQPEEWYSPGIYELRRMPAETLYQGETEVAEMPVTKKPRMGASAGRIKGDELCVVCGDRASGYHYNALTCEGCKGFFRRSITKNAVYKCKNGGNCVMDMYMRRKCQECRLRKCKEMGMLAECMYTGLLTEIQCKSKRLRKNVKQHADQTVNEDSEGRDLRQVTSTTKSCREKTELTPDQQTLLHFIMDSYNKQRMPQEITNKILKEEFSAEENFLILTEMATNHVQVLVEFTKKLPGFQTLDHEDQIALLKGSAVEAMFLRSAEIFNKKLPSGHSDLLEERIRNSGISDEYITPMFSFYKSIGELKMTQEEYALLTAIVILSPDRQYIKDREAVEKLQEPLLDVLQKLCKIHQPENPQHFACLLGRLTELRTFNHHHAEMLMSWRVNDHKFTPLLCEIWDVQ

Regarding `Nc1nc(N)c2nc(CNc3ccc(C(=O)NC(CCC(=O)O)C(=O)O)cc3)cnc2n1` (centres undefined), the result in assay [1], in assay [4], in assay [6] and in [7] was inactive. Besides, the Potency in [2] was 20 µM (active); in assay [10], 0.077 µM (active); in assay [11], 0.1 µM (active); in [13] it was 0.0126 µM (active). Besides, the Potency result in assay [3], in assay [5], in assay [8], in [12], in assay [14] and in assay [15] was “inactive” each time. For the same compound, the Potency entry in assay [16], in [17], in assay [18] and in assay [19] was “inactive” each time. The activation in assay [9] was 1.76% (inactive).

As to `O=c1c(O)c(-c2cc(O)c(O)c(O)c2)oc2cc(O)cc(O)c12`, the Potency entry in [20], in assay [14], in [15], in assay [16], in [17] and in assay [18] was “inactive” throughout. In addition, the Potency result in assay [19] was “inactive”. Besides, the Potency in [21] is 10 µM (active). The compound was called inactive in assay [22] and in assay [7].

With `Oc1ccc(-c2nc(-c3ccc(F)cc3)c(-c3ccncc3)[nH]2)cc1`, the Potency in [23] is 1 µM (active). Further, the Potency result in assay [20], in [14], in assay [15], in [16], in assay [17] and in [18] was “inactive” each time. For the same compound, the compound was called inactive in assay [24], in assay [22] and in assay [7].

Consider `O=C(Nc1cccc(Nc2ncc(Br)c(NCCc3cnc[nH]3)n2)c1)N1CCCC1`, for which the Potency result in assay [14] and in [17] was “inactive” in each case. Moreover, the Potency in assay [15] is 21.7 µM (active); in [16], 27.3 µM (active). Moreover, the activity change, negative = inhibition in assay [19] was -97.2%.

For `Cc1nc(C(=O)NCC(=O)O)c(O)c2ccc(Oc3ccccc3)cc12`, the Potency result in assay [14], in [15], in assay [16] and in assay [17] was “inactive” in each case. For the same compound, in assay [19], the activity change, negative = inhibition is -9.8%.
